Bioassay records from PubChem BioAssay.
Sm TGR block – qHTS Assay for the Inhibitors of Schistosoma Mansoni Peroxiredoxins; Schistosoma mansoni thioredoxin glutathione reductase (TGR), Q962Y6; purified TGR, DTNB reduction, TNB absorbance 405 nm; Potency, µM (titrated, usually from 114 µM), most hits filed as inhibitors; hit rate 3% among 360,000; AID 485364, 2010; also: nearly all actives have a fitted effect of over 60% in size
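Kinetic colorimetric format: TGR-catalysed, NADPH-driven DTNB reduction monitored via TNB absorbance. Enzyme dispensed at 20 nM; compound exposure 15 min at room temperature before reaction start.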
Shiga inhibitor – A qHTS for Small Molecule Inhibitors of Shiga Toxin; Vero cells, Shiga toxin protein synthesis inhibition reporter; hit rate 9.2% among 290,000; inhibition, % at 38.7 µM; in the data active = inhibition mostly above about 28%, no sharp cut-off; inactive = mostly below about 43%
NS1 inh – qHTS Assay for Inhibitors of Influenza NS1 Protein Function. AID 2326, 2010. hit rate 0.4% among 270,000. Potency, µM (top dose mostly 46.1 µM); calls by dose curve; also: actives are rising curves; nearly all actives have a fitted effect of over 50% in size
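Recovery from NS1-induced slow growth read by OD600 in budding yeast switched to galactose assay medium (pH 6.0, -URA) at 1:100 dilution. Compound 23 nl per well; the matching strain lacking NS1 serves as control.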
CHX counter – Cycloheximide Counterscreen for Small Molecule Inhibitors of Shiga Toxin; cell reporter, cycloheximide protein synthesis inhibition counterscreen; max response, %; hit rate 12% among 300,000; in the data active = max response mostly above about 13%, no sharp cut-off; inactive = mostly below about 14%; also: read at 38.3 µM for the half of the compounds with a filed dose
Pf growth 48h – Primary qHTS for delayed death inhibitors of the malarial parasite plastid, 48 hour incubation. P. falciparum luciferase growth in erythrocytes, 48 h. Potency, µM (titrated, usually from 28.7 µM), usual class: inhibitors. hit rate 5.9% among 310,000
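In quantitative HTS format, infected erythrocytes bearing luciferase-reporter parasites were treated for a single generation at 37 C. Luminescence after adding detection reagent served as the growth measure.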
Pf growth 96h – Primary qHTS for delayed death inhibitors of the malarial parasite plastid, 96 hour incubation | P. falciparum luciferase reporter growth, 96 h | hit rate 6.9% among 320,000 | Potency, µM (top dose mostly 28.7 µM), most hits filed as inhibitors
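Infected RBCs, 2% Hct / 0.05% parasitemia final; luciferase-reporter P. falciparum; cpd 96 h, 37 C, 5% CO2; luciferase detection reagent; luminescence.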
Numbers stand for hits; . = inactive; ? = inconclusive; / = no result given; [ ] = remark or other dose. In the library only some 21% were active in any assay of this set; here they are far more common. Unless noted, calls follow the shape of the dose curve; as a rule, active = well fitted curve in the direction sought with a large enough effect; inconclusive = small, poorly fitted or top-dose-only effect, or another doubt; inactive = no such curve, though single readings can be large; an effect the other way counts as inactive or inconclusive.

SMILES | Sm TGR block | Shiga inhibitor | NS1 inh | CHX counter | Pf growth 48h | Pf growth 96h
O=C(c1cccs1)N(Cc1ccco1)c1nc(-c2ccc(F)cc2)cs1 | . | . | . | . | 13µM | .
O=C(CNC(=O)c1ccc(Cl)cc1Cl)OCC(=O)c1ccc2c(c1)OCCO2 | . | 73.2 | . | 31.0 | / | .
COc1ccc(-c2nnc3n2N=C(c2ccccc2OC)CS3)cc1 | / | . | / | . | / | /
CC(=O)c1sc(NC(=O)c2ccc3c(c2)OCO3)nc1C | . | 82 | . | 43 | . | ?
CCOc1ccc(CCNC(=O)C2Cc3ccccc3N2C(=O)CC)cc1 (stereo unspecified) | . | / | / | / | / | /
CC(C)c1cc(C(=O)N/N=C/C=C/c2ccccc2)n[nH]1 | . | . | . | . | . | .
Cc1[nH]n(C(N)=S)c(=O)c1N=Nc1cccc(Cl)c1 | ? | 60 | . | 32 | / | .
CN(C(=O)c1ccco1)c1nc(-c2ccccc2)cs1 | . | 36 | . | 38 | . | ?
COc1ccc(-c2nnc3ccc(SCC(=O)NCC4CCCO4)nn23)cc1 (stereo unspecified) | . | . | . | . | . | ?
O=C(N/N=C/c1ccc(Sc2nc3ccccc3s2)c([N+](=O)[O-])c1)c1ccccn1 | . | . | . | . | ? | 10.4µM
CCOC(=O)c1ccc(N2C(=O)CC(N(C)CCc3ccc(OC)c(OC)c3)C2=O)cc1 (stereo unspecified) | 44.7µM | . | . | . | ? | /
C=CC(=O)Nc1sc2c(c1C(N)=O)CCCC2 | 39.8µM | / | / | / | ? | .
CCCOc1cccc(-c2nnc(N)s2)c1 | . | 44 | . | 22 | . | .[5.75 µM]
CCOC(=O)N/N=C/c1ccc(F)cc1F | . | 57 | . | 30 | . | .
OCC1(Cc2ccccc2)CCN(Cc2ccc(-c3ccco3)cc2)CC1 | 32µM | . | . | . | ? | .
O=S(=O)(NCc1csc(-c2cccnc2)n1)c1cccs1 | . | . | . | . | . | ?
CCOc1ccc(N2Nc3n[nH]c(N)c3N2)cc1 | . | 50 | . | 25 | . | .
Oc1ccc(/C=N/NC(=S)Nc2cccnc2)c(O)c1 | . | 51.6 | . | 28.6 | 6.57µM | .
C/C(=N\N=C1\NC(=O)C(CC(=O)O)S1)c1ccccn1 (stereo unspecified) | . | . | . | . | 10µM | 1.2µM
CCOC(=O)N1CCC(N2CCCC(CO)(Cc3ccccc3C)C2)CC1 (stereo unspecified) | . | . | . | . | ? | ?
O=C(CCn1nc(-c2ccccc2)ccc1=O)N1CCOCC1 | . | . | . | . | . | 1.3µM
CCn1nnc(-c2ccc(N)cc2)n1 | / | . | . | . | . | .
N#Cc1nc(COc2ccccc2F)oc1NCCc1ccccc1 | . | 57 | . | 27 | . | ?
Cc1ccc(S(=O)(=O)N2CCC(C(=O)NNC(=O)c3ccncc3)CC2)cc1 | . | . | . | . | . | ?
CCOc1ccc(-c2nnc(N)s2)cc1 | . | 142 | . | 25 | . | .
SMILES | Sm TGR block | Shiga inhibitor | NS1 inh | CHX counter | Pf growth 48h | Pf growth 96h
COCCn1c(-c2cccs2)nc2nc3ccccc3nc21 | . | . | . | 13 | ? | .
COc1cccc(C(=O)/C=C/Nc2cc(C)ccc2O)c1 | . | 88 | . | 51 | ? | .
O=C1C2CC=C(Cl)CC2C(=O)N1CC1Cc2ccccc2CO1 (stereo unspecified) | 44.7µM | . | . | . | / | ?
O=C(Nc1ccccc1)c1ccccc1Oc1ccc(C(F)(F)F)cc1[N+](=O)[O-] | . | . | . | . | . | .
CC(Sc1nnc(-c2cccnc2)n1N)C(=O)NCCC1=CCCCC1 (stereo unspecified) | . | / | / | / | . | .
Cc1cc(C)c(OCC(=O)Nc2ccc3c(c2)OCO3)cc1C | . | . | . | 21 | . | .
COc1ccc(OCc2cc(C(=O)NC(C)Cc3cnccn3)no2)c(Cl)c1 (stereo unspecified) | . | 72 | . | 31 | . | ?
COc1ccc(CSc2nnc3[nH]c(=O)cc(N)n23)cc1 | . | . | / | . | . | .
CCOc1ccccc1NC1c2ccccc2C(=O)N1c1ccc(C)cn1 (stereo unspecified) | . | . | . | . | / | .
O=C(Nc1ccccc1)Nc1nnc(-c2ccccc2)o1 | . | . | . | . | . | ?
COc1ccc(NC(=O)CCN2CCCC(C)C2)cc1 (stereo unspecified) | 89.1µM | . | . | . | . | /
Cc1ccc(CCNC(=O)c2ccc(CS(=O)(=O)c3ccc(Br)cc3)o2)cc1 | . | / | / | / | / | /
CN(C)C(CNC(=O)c1coc2ccccc2c1=O)c1ccccc1 (stereo unspecified) | . | . | . | . | . | .
COc1ccc(CN(C2CCCC2)S(=O)(=O)c2ccc(-n3cnnn3)c(OC)c2)cc1OC | . | . | . | . | 15µM | ?
COc1cccc(CN(Cc2cccnc2)S(=O)(=O)c2ccc(-n3cnnn3)c(C)c2)c1OC | . | . | . | . | 12µM | /
Cc1ccc(CCNC(=O)c2oc(=O)c3ccccc3c2-c2ccc(C)cc2)cc1 | . | / | / | / | / | /
CC(=O)Nc1ccc2c(c1)nc(C)n2Cc1ccccc1 | . | / | . | . | . | 0.41µM
Cc1nnc(NC(=O)C2CC(=O)N(c3ccc4c(c3)OCCO4)C2)s1 (stereo unspecified) | . | / | / | / | . | .
O=C(O)[C@H](Cc1cnc[nH]1)N1C(=O)c2ccccc2C1=O | / | / | . | / | / | /
Cc1ccc(S(=O)(=O)N2CCC(C(=O)Nc3ccncc3)CC2)cc1 | . | / | / | / | ? | ?
Cc1cccc(C(=O)Nc2cccc(C(=O)OCc3cc(=O)n4ccsc4n3)c2)c1 | . | / | / | / | / | /
COc1ccc(CN(CCC(c2ccc3c(c2)OCO3)c2ccccc2OC)C(C)=O)cc1 (stereo unspecified) | . | / | / | / | / | /
O=S(=O)(Nc1ccc(O)c(CN2CCCCC2)c1)c1ccccc1 | . | . | . | . | ? | 0.59µM
O=C(NC1CCCCCCC1)c1ccccc1O | . | 75.3 | . | 31.5 | 11.7µM | ?
CC(C)(C)C(=O)NN=C1CCC(c2ccccc2)CC1 (stereo unspecified) | . | . | ? | 19 | . | .
